Most compounds without a hit are left out; they make up all but 2.3% or so of the library.
PfM18AAP inh: blocks P. falciparum M18 aspartyl aminopeptidase | recombinant PfM18AAP, H-Glu-NHMec fluorogenic cleavage | inhibition, % at 7.35 µM | 290,000 compounds, 1.2% hits | AID 1822;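 active means inhibition above the campaign mean inhibition over all tested compounds plus 3 SD, cut at about 28% in these data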;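 further: 0% = plate median of test compound wells and 100% = 2 mM ZnCl2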
DNA FID counter: counter-screen for HCV NS3 helicase inhibitors: DNA intercalator displacement; DNA fluorescent intercalator displacement, fluorescence; inhibition, % at 7.9 µM; 290,000 compounds, 0.17% hits; AID 1845; in the data active means inhibition above about 37%;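 further: 0% = vehicle and 100% = reference compound; higher means more ethidium bromide displaced from hairpin DNA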
Kir21 block: inhibitors of mouse Kir2.1 inward-rectifier potassium channel | P35561 | HEK293-Kir2.1, FluxOR thallium flux fluorescence; active compounds read low | B-score at 10 µM | 310,000 compounds, 0.85% hits | AID 1672;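 active means fluorescence ratio B-score at or below minus 3 SD of library scores, with starting-brightness B-score within 2 SD, cut at about -4.2 in these data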;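 further: channel flux triggered by added potassium and thallium sulfate stimulus; B-score of peak minus minimum fluorescence over baseline after thallium stimulus; more negative B-score means stronger Kir2.1 block with less thallium influx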
Target sequence (P35561 whole entry, looked up): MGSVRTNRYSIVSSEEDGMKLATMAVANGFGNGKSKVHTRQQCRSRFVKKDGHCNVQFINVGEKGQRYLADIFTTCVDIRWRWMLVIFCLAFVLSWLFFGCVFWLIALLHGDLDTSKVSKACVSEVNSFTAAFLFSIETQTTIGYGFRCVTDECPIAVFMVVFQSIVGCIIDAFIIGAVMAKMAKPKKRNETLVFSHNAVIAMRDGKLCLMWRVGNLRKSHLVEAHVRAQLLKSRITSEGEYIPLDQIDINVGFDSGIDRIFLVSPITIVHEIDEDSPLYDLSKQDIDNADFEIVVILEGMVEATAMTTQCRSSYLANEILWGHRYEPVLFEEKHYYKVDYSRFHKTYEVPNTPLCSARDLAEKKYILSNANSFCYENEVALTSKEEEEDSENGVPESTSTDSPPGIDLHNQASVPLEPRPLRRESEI
Rce1 inh: yeast Ras-converting enzyme inhibition | Q03530 | 290,000 compounds, 0.27% hits | calls only | yeast membranes, quenched prenylated peptide cleavage fluorescence;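 active means fall in fluorescence gain of 50% or more versus controls, with final raw signal at or below 3038400; inconclusive means same 50% fall but final raw signal above 3038400; inactive means fall in fluorescence gain under 50%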;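 further: plate controls were neutral control wells for no effect and wells lacking membranes for full effect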
Active calls of the source: *; i = inactive; ? = inconclusive; . = not tested or not shown; + = active, no number.

SMILES	PfM18AAP inh	DNA FID counter	Kir21 block	Rce1 inh
O=C(Nc1ccncc1)Nc1cc(Cl)ccc1Cl	0	24	-0.64	i
Cn1c(-c2cccc(Br)c2)cnc1NCc1ccccc1O	3	17	-6.2*	i
C/C=C/c1ccc(OCCNCc2ccccc2)c(OC)c1	4	12	-0.65	i
Cn1c(COc2ccccc2O)[n+](C)c2ccccc21	-9	-1	0.35	i
COc1ccccc1NC(=O)Cc1nnc(SCC(=O)Nc2ccccc2F)n1C	6	-19	-2.1	i
CC(=O)N(c1ccc2oc(=O)sc2c1)S(=O)(=O)c1ccccc1	29*	-11	-0.22	i
Cc1ccc(-n2c(-c3ccccc3)c[n+]3c2CCc2ccccc2-3)c(C)c1	2	7	-8.2*	i
CC1CCc2c(sc(NC(=O)COC(=O)c3ccccc3NCc3ccco3)c2C#N)C1 (configuration not stated)	1	4	0.51	+
CCOC(=O)c1c(NC(=O)CSc2nnc3c(Cl)cc(Cl)cn23)sc2c1CCC2	5	-23	-4.3*	i
COc1ccccc1OCCNC(=O)C1CC(=O)N(c2ccc3c(c2)OCCO3)C1 (configuration not stated)	.	.	-0.98	i
COc1cc(C(=S)N2CCOCC2)cc(OC)c1OC(=O)c1ccccc1[N+](=O)[O-]	0	-24	-0.99	i
CCN1CCN(C2=C(NS(=O)(=O)c3ccc(NC(C)=O)cc3)C(=O)c3ccccc3C2=O)CC1	21	11	-0.55	i
CCOc1ccc(N(CC(=O)NCc2ccc(F)cc2)C(=O)CCC(=O)Nc2nccs2)cc1	-1	-47	-0.86	i
CC(C)(c1ccccc1)c1ccc(OCCCN2CCNCC2)cc1	-12	24	-5.8*	i
C=CCc1ccc(OCCCNCc2ccccc2)c(OC)c1	-1	9	-8*	i
COc1cc2oc(-c3ccc(O)cc3)cc(=O)c2c(O)c1OC	.	.	-0.22	i
O=c1[nH]c2cc3c(cc2cc1CN(Cc1cccs1)Cc1nnnn1Cc1ccco1)OCCO3	31*	0	0.56	i
COc1ccccc1CN(C)C(=O)c1sccc1-c1ccccc1	2	-40	-5.4*	i
O=C(Nc1nc2ccccc2[nH]1)c1cccc(Cl)c1	0	-7	0.66	i
C=CCOc1ccccc1CN1CCC(Oc2ccc(C(=O)N3CCCCC3)cc2)CC1	4	11	-3	i
CS(=O)(=O)c1nc(-c2ccccc2)cc(-c2ccccc2)c1C#N	-3	-2	1.9	i
CCN1CCN(CCNC(=O)c2ccc(/C=C3/Sc4ccccc4N(Cc4cccc(Cl)c4)C3=O)cc2)CC1	-3	39*	-5.1*	i
CCCCNC(=S)NNC(=O)c1csc(C)c1	21	-6	0.73	i
O=C(CCN(CCO)Cc1ccccc1)Nc1ccc(Br)cc1	-4	13	-3	i
COc1cccc(/C=N/n2c(C3CCCCC3)n[nH]c2=S)c1	13	-33	0.53	i
SMILES	PfM18AAP inh	DNA FID counter	Kir21 block	Rce1 inh
O=C(O)CCSc1ccccn1	5	2	0.72	i
CC(C)c1c(C(=O)N/N=C/c2ccc(C(F)(F)F)cc2)nnn1-c1nonc1N	-11	-3	-0.47	i
Cc1cccc2c(N)c3c(nc12)N(C)CC3	31*	-3	0.05	?
COCCNC(=O)c1cccc(OC2CCN(C(C)COc3ccccc3)CC2)c1 (configuration not stated)	2	0	-0.08	i
Cc1nnsc1C(=O)NNc1ccc(C(C)(C)C)cc1	29*	0	-0.34	i
Cc1cc[n+](-c2[nH]c(=O)sc2/C=N/NC([S-])=Nc2ccccc2)cc1C	32*	0	0	i
CCO[C@@H]1OC(C(N)=O)=C[C@H](C2CC2)[C@H]1CCCO	.	.	2.8	i
CC(c1ccccc1)N(CCC(c1ccccc1)C1CCOC(C)(C)C1)C(=O)c1ccco1 (configuration not stated)	0	-35	-6*	i
Cc1ccc(CN2C(=O)NC(Cc3c[nH]c4ccccc34)C2=O)cc1 (configuration not stated)	-2	6	-4.3*	i
c1ccc2c(OCCCCN3CCOCC3)cccc2c1	-10	7	-0.16	i
NC(=O)c1ccccc1OCc1nnc(-c2ccccc2Br)o1	2	-10	-0.09	i
NNC(=O)[C@H](Cc1ccccc1)NC(=O)Nc1ccc2c(c1)OCCO2	4	-8	-0.56	i
O=C(CN1C(=O)/C(=C/c2ccc(C(F)(F)F)cc2)Sc2ccccc21)NCCCN1CCOCC1	-3	23	-0.29	i
CC(=O)Nc1cccc(Oc2ccc3c(c2)C(=O)NC3=O)c1	1	-5	0.71	i
Cc1ccccc1Cn1ccc(=NCc2ccccc2)cc1	-9	0	-5.5*	i
Cc1cc(C)n(Cc2ccc(NC(=O)c3ccc(COc4ccccc4Br)cc3)cc2)n1	-14	-11	0.01	+
O=C(COc1ccc(S(=O)(=O)N2CCc3ccccc32)cc1Cl)NCc1ccccn1	-3	-27	-5.2*	i
CN(C)CCCNC(=O)/C(=C\c1ccc(-c2cccc([N+](=O)[O-])c2)o1)NC(=O)c1ccccc1	8	44*	-1	i
COc1ccc(CNCc2cccc(OC)c2OC)cc1Br	0	22	-5*	i
O=C(O)c1ccc(N/N=C/c2ccc(-c3ccccc3Cl)o2)cc1	-2	-16	3	+
Clc1ccc(Nc2ccc(NCc3ccccc3)nn2)cc1	-4	9	-5.5*	i
CCCCCn1c(=O)c(-c2nc3ccccc3[nH]2)c(O)c2ccccc21	0	-8	0.03	+
N#Cc1nc(-c2ccco2)oc1N1CCN(C(c2ccccc2)c2ccccc2)CC1	4	-11	-2	+
Cc1cccn2c(=O)c3cc(C(=O)NCC4CCCO4)c(=N)n(CCN4CCOCC4)c3nc12 (configuration not stated)	-6	-16	-0.82	?
CCc1ccc(CNC(=O)C2CC(=O)N(C3CCCC3)C2)cc1 (configuration not stated)	1	-28	0.26	i
CN(C)c1ccc(/C=C(/C(=O)c2ccc(Cl)cc2Cl)n2cncn2)cc1	9	-34	-1.9	i
CCCC[n+]1c(C)sc2ccc(C)cc21	7	-12	0.16	i
Cc1cccc(CN2CCCC(C(=O)Nc3ccccc3Oc3cccnc3)C2)c1 (configuration not stated)	-11	9	-5.5*	i
COc1ccccc1S(=O)(=O)Nc1cc(C)nn1-c1ccc(C)cc1	-8	-6	0.92	i
CC1CCCCN1C(=O)CN(C)S(=O)(=O)c1cccc2nsnc12 (configuration not stated)	-7	-5	0.67	i
